From PubChem BioAssay AID504710 (Sanford-Burnham Center for Chemical Genomics, 2011)
The source made the active and inactive calls.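 The calls were made as follows: active = inhibition reaching about 16% in any single replicate (limit read from the data); inactive = the rest.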

biological target: Hexokinase HKDC1 (Homo sapiens) (UniProt Q2TB90); test: HKDC1 hexokinase inhibitors, confirmation, biochemical, single concentration (AID 504710); details: recombinant HKDC1, G6PDH/diaphorase/resazurin fluorescence; at 20 µM; hits give high values
Sequence (Q2TB90 whole entry, looked up): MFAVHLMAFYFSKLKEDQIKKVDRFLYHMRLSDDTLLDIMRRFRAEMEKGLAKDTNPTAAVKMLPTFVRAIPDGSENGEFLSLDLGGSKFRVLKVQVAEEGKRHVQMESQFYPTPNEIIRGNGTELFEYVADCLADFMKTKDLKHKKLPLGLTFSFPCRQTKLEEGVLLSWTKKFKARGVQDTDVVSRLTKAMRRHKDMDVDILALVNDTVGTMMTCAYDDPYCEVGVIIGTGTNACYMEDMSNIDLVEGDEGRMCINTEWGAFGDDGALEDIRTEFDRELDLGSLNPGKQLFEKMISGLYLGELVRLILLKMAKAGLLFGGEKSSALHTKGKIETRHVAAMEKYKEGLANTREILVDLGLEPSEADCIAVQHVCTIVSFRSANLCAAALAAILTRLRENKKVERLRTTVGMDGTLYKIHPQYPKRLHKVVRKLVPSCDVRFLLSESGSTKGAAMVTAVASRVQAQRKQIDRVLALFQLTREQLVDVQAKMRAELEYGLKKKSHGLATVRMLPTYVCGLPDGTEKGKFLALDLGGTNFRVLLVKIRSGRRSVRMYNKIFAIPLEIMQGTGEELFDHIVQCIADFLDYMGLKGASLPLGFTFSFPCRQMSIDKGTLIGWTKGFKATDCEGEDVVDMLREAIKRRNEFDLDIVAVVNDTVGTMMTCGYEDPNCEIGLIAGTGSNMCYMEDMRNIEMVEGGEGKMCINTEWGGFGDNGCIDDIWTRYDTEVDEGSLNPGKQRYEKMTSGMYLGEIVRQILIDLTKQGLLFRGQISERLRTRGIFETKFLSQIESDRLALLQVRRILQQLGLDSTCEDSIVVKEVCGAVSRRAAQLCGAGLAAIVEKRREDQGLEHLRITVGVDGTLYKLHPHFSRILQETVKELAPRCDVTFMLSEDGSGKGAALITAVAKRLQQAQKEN

SMILES | inhibition
Cc1ccc(N=Cc2cc(Cc3ccccc3Cl)cc([N+](=O)[O-])c2O)c(O)c1 | 30.2% (active)
Cc1cc2cc(CCNC(=O)c3ccc(S(=O)(=O)N4CCOCC4)cc3)c(=O)[nH]c2cc1C | 45% (active)
COc1cc2c(cc1OC)-c1cc(NCc3ccccn3)nc(=O)n1CC2 | 54% (active)
CC1COCC(C)N1C1=C(Cl)C(=O)c2ccccc2C1=O (configuration not stated) | 43.5% (active)
CC(C)Nc1nnc(SCC(=O)Nc2ccc3c(c2)C(=O)c2ccccc2C3=O)s1 | 53.5% (active)
O=S(=O)(Nc1ccc(O)c2ccccc12)c1cccs1 | 30.6% (active)
Cc1cc(C2=NNC(=Nc3ccc(S(=O)(=O)N4CCOCC4)cc3)SC2)c(C)n1CC1CCCO1 (configuration not stated) | -55.8% (inactive)
CCOc1ccccc1Nc1nnc(SCc2nnc(-c3cc(OC)c(OC)c(OC)c3)o2)s1 | 44.7% (active)
CN(C)c1ccc(Cc2cc3c(O)ccc(O)c3cc(Cc3ccc(N(C)C)cc3)c2=O)cc1 | 44.7% (active)
O=C(CSc1cccc2cccnc12)N/N=C/c1cccnc1 | -46.6% (inactive)
Cc1cc(C)n2cc(CSc3nnc(-c4ccccc4)c(-c4ccccc4)n3)nc2n1 | 38.5% (active)
CC(=NNc1nc2ccccc2o1)c1cc2ccccc2cn1 | -77.2% (inactive)
COCC(=O)OC1CCn2c1nc1c2C(=O)C(C)=C(NC(C)=O)C1=O (configuration not stated) | 79.4% (active)
COC1=C(OC)C(=O)C(Sc2ccc3ccccc3c2)=CC1=O | 71.3% (active)
N#Cc1ccc(CSc2nnc(NC(=O)c3ccc4ncsc4c3)s2)cc1 | 40.7% (active)
S=C(NN=C(c1ccccc1)c1ccccn1)N(Cc1ccccn1)Cc1ccccn1 | -59.4% (inactive)
CCn1cc(C(=O)NCc2ccc3c(c2)OCO3)c2cc(OC)c(OC)cc2c1=O | 45.9% (active)
O=C(O)c1cc(O)c2c(c1)[C@H]([C@H]1c3cc(C(=O)O)cc(O)c3C(=O)c3c(O[C@@H]4O[C@H](CO)[C@@H](O)[C@H](O)[C@H]4O)cccc31)c1cccc(OC3O[C@H](CO)[C@@H](O)[C@H](O)[C@H]3O)c1C2=O (some centres not stated) | 52.1% (active)
COc1ccc(NC(=O)CSc2ccc(-c3ccco3)nn2)cc1OC | 44% (active)

SMILES | inhibition
CC(=NNC(=S)Nc1cccc(Cl)c1)c1ccccn1 | -63.5% (inactive)
O=Cc1[nH]c2ccccc2c1N(C(=O)CCl)c1ccccc1 | 34% (active)
Nc1ccc(S(=O)(=O)c2cc(O)c3ccccc3c2O)cc1 | 68.7% (active)
O=C(O)c1ccc2ncsc2c1 | 48.1% (active)
CC(=O)N(C1=C(Cl)C(=O)c2ccccc2C1=O)c1ccc(C(=O)O)cc1 | 64.4% (active)
Cc1cc(C2=NNC(=Nc3ccc(S(=O)(=O)N4CCOCC4)cc3)SC2)c(C)n1C | -46.6% (inactive)
NS(=O)(=O)c1ccc(N=Nc2c(=O)[nH]n3c(=O)c4c([nH]c23)CCCC4)cc1 | 72.5% (active)
CCc1nc2sc3c(=O)[nH]cnc3c2c2c1CSC(C)(C)C2 | 30.5% (active)
CCC(c1ccccc1)C(CC)c1cc(O)c(O)c(O)c1 (configuration not stated) | 35.8% (active)
CC(=O)N(C1=C(Cl)C(=O)c2ccccc2C1=O)C1CCCCC1 | 78.2% (active)
Cc1ccc2oc(=O)c3cnn(CC(=O)N4CCc5ccccc5C4)c3c2c1 | -50.8% (inactive)
O=C(c1ccccc1)c1n[nH]c(-c2ccccc2)cc1=O | 16.3% (active)
CC(C)c1nc2oc3c(=O)[nH]cnc3c2c2c1COC(C)(C)C2 | 48.4% (active)
CC(=NNC(=S)Nc1cccc(C)c1)c1ccccn1 | -60.1% (inactive)
CC(=NNC(=S)N1CC2CCC(CC2)C1)c1cccc(C)n1 | -51.9% (inactive)
COc1ccc(NC(=O)CSc2ccc(-c3cccnc3)nn2)c(OC)c1 | 38.8% (active)
CCOc1ccc(/C=C2/SC(=S)N(CCC(=O)Nc3ccc(C(=O)O)cc3)C2=O)cc1 | -41.5% (inactive)
Cc1ccc(C(=O)c2c(C)oc3c2C(=O)C(=O)c2ccccc2-3)cc1 | 46.2% (active)
